Data: PubChem BioAssay AID1159580 (chemical genetic matrix, 2015)
Screen size: about 5,500 compounds; about 2,000 (36%) were called active. Roughly 18% stayed inconclusive and do not appear here. Rule as the data show it: active = normalized growth mostly below about 0.91 (no sharp cut-off); inconclusive = no clear call, values can overlap the other calls; inactive = mostly above about 0.92. This is one part of the list.

Assay: chemical genetic growth profiling, strain panel (AID 1159580);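 also: tested at 20 µM; growth read once vehicle control cultures reached saturation at 30 °C; 1 = growth at the plate median or of vehicle wells; lower values mean less growth of the strain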
Details: growth OD

Measured: normalized growth

Fc1ccc([C@@H]2CCNC[C@H]2COc2ccc3c(c2)OCO3)cc1
inactive: S. cerevisiae deletion strains, locus YJR075W, strain HOC1, active compounds read low 1.03 | S. cerevisiae deletion strains, locus YKL009W, strain mrt4, active compounds read low 1.03 | S. cerevisiae deletion strains, locus YKL068W, active compounds read low 1 | S. cerevisiae deletion strains, locus YKL085W, strain MDH1 (second series), active compounds read low 0.991 | S. cerevisiae deletion strains, locus YKL085W, strain MDH1, active compounds read low 0.991 | S. cerevisiae deletion strains, locus YKL160W, strain elf1, active compounds read low 0.99 | S. cerevisiae deletion strains, locus YKL190W, strain CNB1, active compounds read low 1.01 | S. cerevisiae deletion strains, locus YKR001C, strain vps1, active compounds read low 1.02 | S. cerevisiae deletion strains, locus YKR026C, strain gcn3, active compounds read low 1.01 | S. cerevisiae deletion strains, locus YKR091W, strain srl3, active compounds read low 0.999 | S. cerevisiae deletion strains, locus YLL001W, strain dnm1, active compounds read low 1 | S. cerevisiae deletion strains, locus YLL026W, active compounds read low 0.998 | S. cerevisiae deletion strains, locus YLL041C, strain sdh2, active compounds read low 1 | S. cerevisiae deletion strains, locus YLR027C, strain aat2, active compounds read low 1 | S. cerevisiae deletion strains, locus YLR039C, strain RIC1, active compounds read low 1.09 | S. cerevisiae deletion strains, locus YLR058C, strain SHM2, active compounds read low 1.01 | S. cerevisiae deletion strains, locus YLR102C, strain apc9, active compounds read low 1.02 | S. cerevisiae deletion strains, locus YLR113W, strain HOG1, active compounds read low 0.995 | S. cerevisiae deletion strains, locus YLR221C, strain rsa3, active compounds read low 1.01 | S. cerevisiae deletion strains, locus YLR258W, strain gsy2, active compounds read low 1.01 | S. cerevisiae deletion strains, locus YLR262C, strain YPT6 (second series), active compounds read low 1.08 | S. cerevisiae deletion strains, locus YLR262C, strain YPT6, active compounds read low 1.09 | S. cerevisiae deletion strains, locus YLR268W, strain sec22, active compounds read low 0.989 | S. cerevisiae deletion strains, locus YLR320W, strain mms22, active compounds read low 0.984 | S. cerevisiae deletion strains, locus YLR330W, strain CHS5, active compounds read low 1.01 | S. cerevisiae deletion strains, locus YLR342W, strain FKS1 (second series), active compounds read low 1.06 | S. cerevisiae deletion strains, locus YLR342W, strain FKS1, active compounds read low 0.996 | S. cerevisiae deletion strains, locus YLR357W, strain rsc2, active compounds read low 0.998 | S. cerevisiae deletion strains, locus YLR370C, strain arc18, active compounds read low 0.994 | S. cerevisiae deletion strains, locus YLR371W, strain rom2, active compounds read low 1.01 | S. cerevisiae deletion strains, locus YLR384C, strain iki3, active compounds read low 0.995 | S. cerevisiae deletion strains, locus YLR418C, strain cdc73, active compounds read low 1.01 | S. cerevisiae deletion strains, locus YML016C, strain PPZ1, active compounds read low 1.01 | S. cerevisiae deletion strains, locus YML032C, strain rad52, active compounds read low 1.02 | S. cerevisiae deletion strains, locus YML120C, strain ndi1, active compounds read low 0.991 | S. cerevisiae deletion strains, locus YML124C, strain tub3, active compounds read low 1 | S. cerevisiae deletion strains, locus YMR058W, strain fet3, active compounds read low 1 | S. cerevisiae deletion strains, locus YMR078C, strain ctf18, active compounds read low 1.01 | S. cerevisiae deletion strains, locus YMR125W, strain sto1, active compounds read low 0.999 | S. cerevisiae deletion strains, locus YMR129W, active compounds read low 0.995 | S. cerevisiae deletion strains, locus YMR205C, strain PFK2, active compounds read low 0.98 | S. cerevisiae deletion strains, locus YMR223W, strain ubp8, active compounds read low 1.03 | S. cerevisiae deletion strains, locus YMR231W, strain pep5, active compounds read low 1.01 | S. cerevisiae deletion strains, locus YMR263W, strain SAP30, active compounds read low 1 | S. cerevisiae deletion strains, locus YMR307W, strain GAS1, active compounds read low 1.13 | S. cerevisiae deletion strains, locus YNL067W, strain RPL9B, active compounds read low 0.994 | S. cerevisiae deletion strains, locus YNL071W, strain lat1, active compounds read low 1 | S. cerevisiae deletion strains, locus YNL128W, strain TEP1, active compounds read low 1.02 | S. cerevisiae deletion strains, locus YNL153C, strain GIM3, active compounds read low 0.979 | S. cerevisiae deletion strains, locus YNL183C, strain NPR1, active compounds read low 1.01 | S. cerevisiae deletion strains, locus YNL209W, strain ssb2, active compounds read low 1 | S. cerevisiae deletion strains, locus YNL233W, strain BNI4, active compounds read low 1 | S. cerevisiae deletion strains, locus YNL248C, strain rpa49, active compounds read low 1.02 | S. cerevisiae deletion strains, locus YNL250W, strain rad50, active compounds read low 1 | S. cerevisiae deletion strains, locus YNL271C, strain bni1, active compounds read low 1.02 | S. cerevisiae deletion strains, locus YNL298W, strain CLA4, active compounds read low 1.01 | S. cerevisiae deletion strains, locus YNL307C, strain MCK1, active compounds read low 1.03 | S. cerevisiae deletion strains, locus YNL322C, strain KRE1 (second series), active compounds read low 1.01 | S. cerevisiae deletion strains, locus YNL322C, strain KRE1, active compounds read low 1.01 | S. cerevisiae deletion strains, locus YNR049C, strain mso1, active compounds read low 1 | S. cerevisiae deletion strains, locus YNR052C, strain pop2, active compounds read low 1.02 | S. cerevisiae deletion strains, locus YOL006C, strain TOP1, active compounds read low 1.06 | S. cerevisiae deletion strains, locus YOL012C, strain htz1 1.14 | S. cerevisiae deletion strains, locus YOL147C, strain pex11, active compounds read low 1 | S. cerevisiae deletion strains, locus YOR001W, strain rrp6, active compounds read low 0.983 | S. cerevisiae deletion strains, locus YOR061W, strain CKA2, active compounds read low 1.01 | S. cerevisiae deletion strains, locus YOR069W, strain VPS5, active compounds read low 1.01 | S. cerevisiae deletion strains, locus YOR070C, strain gyp1, active compounds read low 1 | S. cerevisiae deletion strains, locus YOR080W, strain dia2, active compounds read low 1 | S. cerevisiae deletion strains, locus YOR083W, strain WHI5, active compounds read low 1.01 | S. cerevisiae deletion strains, locus YOR106W, strain vam3, active compounds read low 1 | S. cerevisiae deletion strains, locus YOR136W, strain idh2, active compounds read low 1.01 | S. cerevisiae deletion strains, locus YOR144C, strain elg1, active compounds read low 1 | S. cerevisiae deletion strains, locus YOR184W, strain ser1, active compounds read low 1.05 | S. cerevisiae deletion strains, locus YOR231W, strain MKK1, active compounds read low 1.03 | S. cerevisiae deletion strains, locus YOR265W, strain rbl2, active compounds read low 0.996 | S. cerevisiae deletion strains, locus YOR270C, strain vph1, active compounds read low 0.905 | S. cerevisiae deletion strains, locus YOR290C, strain snf2, active compounds read low 1.03 | S. cerevisiae deletion strains, locus YOR316C, strain cot1, active compounds read low 1 | S. cerevisiae deletion strains, locus YPL051W, strain arl3, active compounds read low 1 | S. cerevisiae deletion strains, locus YPL055C, strain LGE1, active compounds read low 1.01 | S. cerevisiae deletion strains, locus YPL078C, strain atp4, active compounds read low 1.01 | S. cerevisiae deletion strains, locus YPL106C, strain sse1, active compounds read low 1.03 | S. cerevisiae deletion strains, locus YPL240C, strain hsp82, active compounds read low 1.02 | S. cerevisiae deletion strains, locus YPL241C, strain CIN2, active compounds read low 1.01 | S. cerevisiae deletion strains, locus YPL256C, strain CLN2, active compounds read low 1.04 | S. cerevisiae deletion strains, locus YPR119W, strain clb2, active compounds read low 1.01 | S. cerevisiae deletion strains, locus YPR141C, strain kar3, active compounds read low 1 | S. cerevisiae deletion strains, locus YPR163C, strain tif3, active compounds read low 1 | S. cerevisiae deletion strains, locus YPR167C, strain met16, active compounds read low 1.01 | S. cerevisiae deletion strains, strain wtn01, active compounds read low 0.998 | S. cerevisiae strains, strain wild type, active compounds read low 1.02
